# TDP1 cell noCPT – qHTS for Inhibitors of human tyrosyl-DNA phosphodiesterase 1 (TDP1): qHTS in cells in absence of CPT | DT40 Tdp1-/- hTDP1 cells, no CPT, ATP luminescence, 48 h | Potency, µM (top dose mostly 46.2 µM), for the others: at the highest dose activity change, negative = growth inhibition, usual class: inhibitors | 15% of 420,000 active; also: potency is read from the fitted curve at half-maximal effect; nearly all actives have a fitted effect of over 55% in size
#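 Seeded 400 DT40-hTDP1 cells/well (vehicle DMSO, no 20 nM CPT); pinned compounds; ≥48 hr at 37 °C; CellTiter-Glo luminescence as viability measure.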
# HT1080-NT tox – kills 2HG-producing HT-1080-NT fibrosarcoma cells | Potency, µM (highest dose often 46.1 µM), for inactives: at the top dose activity, negative = less viability, actives largely listed as cytotoxic | HT-1080-NT fibrosarcoma viability, CellTiter-Glo ATP luminescence, 48 h | AID 686970 | 1.6% of 360,000 active;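 also: NT is the 2HG producing partner of a matched IDH1 knockdown line; potency is read from the fitted curve at half-maximal effect; 0% = DMSO-treated cells and -100% = media-only wells without cells; nearly all actives have a fitted effect of over 55% in size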
#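 A 48-hour cytotoxicity screen used HT-1080-NT cells plated 2 hours before compound delivery. ATP-based CellTiter-Glo luminescence measured viability, normalized to DMSO and no-cell controls.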
# HT1080 IDH1KD tx – toxicity to HT-1080 IDH1 knockdown cells (counter line). HT-1080 IDH1 knockdown viability, ATP luminescence, 48 h. Potency, µM (doses to about 46.1 µM), for inactives: top-dose activity, negative = toxicity, actives largely listed as cytotoxic. 2% of 360,000 active;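 also: potency is read from the fitted curve at half-maximal effect; 0% = DMSO wells and -100% = cell-free medium wells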
#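 Assay cells: HT-1080 with IDH1 knockdown, 750 per well, RPMI/5% FBS. Exposure: 48 h at 37 °C following 2 h pre-incubation. Read: CellTiter-Glo luminescence; fitted concentration-response, curve class assigned.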
# TDP1 cell CPT – growth inhibition of DT40 Tdp1-/-;hTDP1 cells with camptothecin (screen for TDP1 inhibitors); chicken DT40 Tdp1-/-;hTDP1 cells + 20 nM CPT, ATP luminescence, 48 h; Potency, µM (highest dose often 46.2 µM), without a hit: at the top dose activity change, negative = growth inhibition, actives largely listed as inhibitors; 12% of 420,000 active; also: potency is read from the fitted curve at half-maximal effect; nearly all actives have a fitted effect of over 55% in size
#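 Chicken DT40 Tdp1-/- cells complemented with human TDP1, 400 cells/well, exposed to compounds plus 20 nM camptothecin for at least 48 h at 37 C; viability read as ATP content by CellTiter-Glo luminescence.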
# IL1B secr inh – inflammasome signaling inhibition, IL-1 beta readout; AID 743279; THP-1 LPS/ATP IL-1B secretion, AlphaLISA, 16 h; stronger effect = lower value; 4.7% of 360,000 active; activity change, % at 57.5 µM; in the data active = activity change below about -50%; inconclusive = mostly about -30% to -49%
#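 THP-1 cells pretreated 1 hr with compounds (up to 57.5 uM final), then stimulated with LPS (250 ng/mL final) plus ATP (1.25 mM final); secreted IL-1B measured by AlphaLISA after 16 hr, decreased signal indicating inhibition.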
# Starred values were filed as active, the others as inactive; ? = inconclusive; . = no result shown; [ ] = another dose, or the depositor's remark. Rows were chosen to be rich in hits. Some 19% of all compounds tested hit in one or more screens of this group. Unless noted, calls follow the shape of the dose curve; as a rule, active = well fitted curve in the direction sought with a large enough effect; inconclusive = small, poorly fitted or top-dose-only effect, or another doubt; inactive = no such curve, though single readings can be large; an effect the other way counts as inactive or inconclusive. Unless noted, % is scaled to controls: 0 for no effect and ±100 for the full control effect.
SMILES,TDP1 cell noCPT,HT1080-NT tox,HT1080 IDH1KD tx,TDP1 cell CPT,IL1B secr inh
O=C(/C=C/c1cccc(F)c1)N1CCN(c2ccccn2)CC1,-3%,2%,-8%,-24%,32
CCN(CC)S(=O)(=O)c1cccc(NC(=O)C(=O)c2c(-c3ccccc3)cc3ccccn23)c1,23µM*,0%,-1%,?,29
O=C(O)C[C@H]1c2cc(C(F)(F)F)ccc2S(=O)(=O)N1Cc1ccccc1,?,-3%,-1%,?,-3
COc1cccc(-c2nnc(-c3ccc(C(F)(F)F)cc3)o2)c1OC,21µM*,3%,11%,?,?
CCCOc1ccc(N2C(=O)CC(N(CCc3ccc(OC)c(OC)c3)C(=S)Nc3ccccc3)C2=O)cc1 (stereo unspecified),?,-3%,0%,?,29
COc1cc2c(cc1OC)C(COc1ccc3c(C)cc(=O)oc3c1)N(C(=O)c1cccc(OC)c1OC)CC2 (stereo unspecified),23µM*,.,.,?,.
O=C(NCc1ccc(Cl)s1)C1CCC(=O)N(CCc2ccccn2)C1 (stereo unspecified),20%,2%,10%,-17%,38
COc1cccc(-c2nc(-c3ccc4c(c3)-c3ccccc3S4(=O)=O)c(-c3ccccc3)[nH]2)c1OC,4.1µM*,-5%,-4%,7.3µM*,-25
Nc1ccc2c(c1)C(=O)c1cc(Cl)c(Cl)cc1-2,-13%,0%,1%,-14%,-7
CCN(C[C@H]1N[C@@](Cc2ccccc2)(C(=O)OC)[C@H]2C(=O)N(Cc3ccccc3)C(=O)[C@@H]12)C(=O)c1ccc(F)cc1,?,5%,3%,16µM*,-17
C#CCCOC(=O)N1C2=NC(C(=O)OC)=C(C(=O)OC)[C@@H]3N(Cc4ccccc4)c4ccccc4[C@]23C[C@H]1C(=O)OC,?,-8%,?,16µM*,-30
Cc1ccc(CCNC(=O)c2ccc(CNS(=O)(=O)c3ccccc3)cc2)cc1,5.8µM*,.,.,6.5µM*,.
CC(Nc1nc(-c2ccc(F)cc2)cs1)c1nc2cc(Cl)c(N3CCCCC3)cc2n1CCOCCO (stereo unspecified),21µM*,?,?,16µM*,-75*
CCCCn1c(=NC(=O)c2ccc3c(c2)OCO3)c(C#N)cc2c(=O)n3cccc(C)c3nc21,9.2µM*,4%,4%[9.24 µM],7.3µM*,0
Cc1cccc(NC(=O)COC(=O)CCc2c[nH]c3ccccc23)c1C,?,-6%[9.24 µM],4%,?,-4
CC1CCN(C(=O)CN2C(=O)NC3(CCCCCC3)C2=O)CC1,5%,10%,4%,-5%,14
CCOc1ccc(C2CC(=O)NC3=C2C(=O)CCC3)cc1 (stereo unspecified),9%,8%,6%,0%,-16
COC(=O)c1cc(NC(=O)c2sc3ncn(Cc4cccc(F)c4)c(=O)c3c2C)cc(C(=O)OC)c1,?,.,.,-27%,.
CC(C)C[C@@H](CN1CCC[C@@H]1CN1C(=S)NC[C@@H]1Cc1ccccc1)N1C[C@H](Cc2ccc(O)cc2)N(CC2CCCCCC2)C1=S,18µM*,?,18µM*,13µM*,-15
COc1ccc(CNCCC(c2ccc(OC(C)C)cc2)c2ccccc2OC)cc1 (stereo unspecified),12µM*,?,?,13µM*,-97*
Cc1ccc(C(=O)NC2CCS(=O)(=O)C2)cc1S(=O)(=O)N1CCCCCC1 (stereo unspecified),-18%,-16%,-18%,-3%,-7
CCC1CCCCN1S(=O)(=O)c1ccc(S(=O)(=O)N(Cc2cccs2)C2CC2)cc1 (stereo unspecified),23µM*,8%,7%,18µM*,62
